Assay results from ChEMBL document CHEMBL4513216, “Probing the Open Global Health Chemical Diversity Library for Multistage-Active Starting Points for Next-Generation Antimalarials” (ACS Infect Dis, 2020).
The campaign covered roughly 68,000 compounds. About 2,700 (4%) showed an effect of 50% or more. The entries come from a sample that favours strong results as a whole.

tested on: Plasmodium berghei; assay: Screen against P. berghei liver stage (PbLuc), transformed with Luciferase, at 2uM; type: functional, HepG2; settings: tested at 2 uM

SMILES | INHIBITION
Cc1cc(CN(C)c2nc(-c3ccco3)nc3c2CCN(C)CC3)on1 | 67.05%
CCN1CCCC(c2c(-c3ccccc3)ncn2Cc2cccnc2)C1 (stereo not given) | -17.04%
CCc1ncncc1C(=O)N1CCN(Cc2ccsc2)CC1 | -45.83%
CCc1n[nH]c(C2CN(C(=O)CCn3ccccc3=O)CCO2)n1 (stereo not given) | -27.5%
Cc1cc(CN(C)C(=O)C(c2cccnc2)N2CCOCC2)n[nH]1 (stereo not given) | 39.92%
CCn1cnnc1CNC(=O)N1CCOC(c2ccccc2Cl)C1 (stereo not given) | 42.19%
CC(C)NC(=O)CN(C1CC1)C(C)C1CC1 (stereo not given) | -26.26%
COc1cc(NC(=O)c2ccc(C)cc2C)c(C(=O)N(C)C)cc1OC | 26.48%
CC(=O)N(Cc1ncc(C)o1)C1CCN(Cc2noc(C)n2)C1 (stereo not given) | 71.13%
COc1ccc(OCc2cc(C(=O)N3C[C@@H](C)O[C@@H](C)C3)n[nH]2)c(Cl)c1 | 21.29%
CC1c2ncc(COc3cccnc3)n2CCN1C(=O)C1=CCCC1 (stereo not given) | -7.05%
COc1ccccc1[C@@H]1CN(Cc2cnn(C)c2C)C[C@H]1C(=O)O | 0.12%
CC(=O)NC1CCCN(Cc2ccc(OCc3ccccn3)cc2)C1 (stereo not given) | 57.92%
CCC(C)NC(=O)NCc1cc2n(n1)CCCN(C1CCCCC1)C2 (stereo not given) | -15.12%
CN(Cc1noc2c1CCCC2)C(=O)C1CCOc2ccccc2C1 (stereo not given) | 8.89%
CS(=O)(=O)NCC1CCCN(C(=O)Nc2ccccc2F)C1 (stereo not given) | -5.61%
O=C(NCc1cc[nH]n1)NCC(O)c1ccc(F)c(F)c1 (stereo not given) | -87.87%
CN(CCn1nc2ccccn2c1=O)CC(=O)NC1CC1 | 16.6%
Cn1cnc(S(=O)(=O)Nc2cc(C(N)=O)ccc2Cl)c1 | -53.5%
COc1ccc(N2CCN(C(=O)NC(C)c3nncn3C)CC2)cc1 (stereo not given) | -11.34%
Cc1c(C(=O)N(C)C)cccc1N(C)S(C)(=O)=O | -0.02%
c1ccc(-c2cc(CNCCCC3CCOC3)c3nnnn3c2)cc1 (stereo not given) | 22.81%
Cc1cnc(C)c(N2CC[C@H](N3CCOCC3)[C@H](CCCO)C2)n1 | 37.87%
Cn1nc(C(=O)N2CCOCC2)cc1C(=O)Nc1ncc(Cl)cc1Cl | -47.52%
CN(C)CC1CN(Cc2coc(-c3ccc(Cl)cc3)n2)CCO1 (stereo not given) | 35.23%
COc1ccc(OC2CCN(C(=O)CCc3n[nH]c(N)n3)CC2)cc1 | -88.55%
Cc1nn(C)c(C)c1CC(=O)NCC1(C(N)=O)CCOCC1 | 60.59%

SMILES | INHIBITION
CCNC(=O)c1cn(C(C)(C)C)c2ncccc12 | 40.4%
CSc1nc2ncc3c(=O)n(CCN4CCCCC4)ccc3n2n1 | 8.9%
C=C(C)CN(CC)Cc1nc(C)no1 | -12.44%
CC(=O)N1CCc2c(nc(N(C)C)nc2N(C)CC2CCCO2)C1 (stereo not given) | -34.04%
CCc1nc(C2CCCN2C(=O)CCn2cncn2)no1 (stereo not given) | 7.54%
O=C(COCCOc1ccccc1)NC1CCN(c2ccccn2)CC1 | 21.79%
NCC1(c2cccc(C(F)(F)F)c2)CCCC1 | 23.45%
CS(=O)(=O)c1cccc(C(=O)NCCCN2CCc3ccccc3C2)c1 | 5.59%
O=C([C@@H]1COC[C@H]2CN(c3ccncn3)C[C@H]21)N1CCCCO1 | 40.64%
CN(Cc1ncc[nH]1)CC(c1cccs1)N1CCOCC1 (stereo not given) | 62.46%
CN(C)C(=O)N1CC(C(=O)NCC2CC2)C2(CCOCC2)C1 (stereo not given) | 55.92%
CN(Cc1ccncc1)CC(c1cccs1)N1CCOCC1 (stereo not given) | -10.66%
CN(C)CCN1CC(C(=O)N2CCC(c3cc(=O)[nH]cn3)CC2)CC1=O (stereo not given) | 47.64%
CCN1c2ccc(-c3cncn3CC(=O)NC(C)(C)C)cc2CC1C (stereo not given) | 51.57%
COCCC(=O)NCC1COc2cc(OC)ccc2C1 (stereo not given) | -26.75%
Cc1cc(C(=O)NC2(c3ccc(Br)cc3)CC2)n(C)n1 | -25.71%
CNC(=O)c1nc(COc2ccc3c(c2)OCO3)no1 | -15.12%
CSCCCN1CCCC1c1noc(C)n1 (stereo not given) | -8.84%
CCC1=NC(SCC(=O)c2ccccc2)c2cc(CC)sc2N1 (stereo not given) | 63.79%
N#Cc1ccc(C(=O)N2CC[C@H]3[C@H]2CCN3CC2CC2)cc1 | 5.14%
COCC(=O)N1CCC(C(=O)Nc2ccc(C(C)=O)cc2)CC1 | 10.64%
COCC1CC2(CCN(c3cc(OC)ncn3)CC2)CN1C(C)C (stereo not given) | -0.45%
Cc1cc(-c2nnn(CCC(N)=O)n2)ccc1F | 5%
O=C(O)c1c(-c2ccncc2)ncc2c1CCN(C1CCOC1)C2 (stereo not given) | -80.9%
c1ccc(-c2ncc(CN3CCCCC3CCn3cccn3)cn2)nc1 (stereo not given) | 11.38%
COCCNC(=O)C(C)N1CCN(C)CC1 (stereo not given) | 7.9%
COc1cc(NC(=O)c2cc(C)sc2C)c(C(=O)N(C)C)cc1OC | 58.24%

SMILES | INHIBITION
CN(C)CCNc1cc(-c2ncccc2Cl)c2cc[nH]c2n1 | 10.22%
CNC1CCN(C2CCN(c3ccc(-c4ccco4)cc3)CC2)CC1 | 7.67%
COc1ccc(OCc2cc(C(=O)N3CCSCC3)n[nH]2)c(Cl)c1 | 8.48%
Cc1n[nH]c(C)c1CCN(C)C(=O)C(c1cccnc1)N1CCOCC1 (stereo not given) | 51.31%
CC(C)Nc1ncccc1C(=O)NC1CC(=O)N(CC(F)(F)F)C1 (stereo not given) | 16.87%
COCCOCC(=O)NCc1ccc(N(C)C)nc1 | 64.08%
CCCc1n[nH]c(C2CN(C(=O)Cn3ccccc3=O)CCO2)n1 (stereo not given) | -53.98%
CCc1nc(C2CCCN(C(=O)c3ccc(O)nc3)C2)no1 (stereo not given) | 9.82%
CN(C)CCCNC(=O)c1cc(-c2ccc3c(c2)CCO3)n[nH]1 | -4.01%
COc1cc(N2CCC3(CC2)CCN(c2cccnc2)C3=O)ncn1 | 2.72%
CN(Cc1cccc(C#N)c1)C(=O)C1CC(c2cccc(F)c2)=NO1 (stereo not given) | 17.47%
CC(C)N1CC[C@H](c2nc3ccc(C(F)(F)F)cc3[nH]2)C1 | 4%
O=C(C1CCCC1)N1CCCC1c1nnc2n1CCCCC2 (stereo not given) | -15.83%
COc1ccccc1CN(Cc1cccnc1)Cc1nccs1 | 32.97%
CCc1nc(CNCC2(C(N)=O)CCOCC2)cs1 | 33.9%
c1cnnc(N2CCCC(NCc3ccc(-n4cncn4)cc3)C2)c1 (stereo not given) | 32.79%
COCCC(=O)N1CCCC(CCC(=O)Nc2ccc(Cl)cc2)C1 (stereo not given) | -0.62%
COc1ccc(Cl)cc1NCC(=O)NCCNc1cnccn1 | 55.7%
Cc1ccc(C(=O)N(Cc2cccc(F)c2)C2CC2)c(=O)[nH]1 | 63.46%
CC(C)(C)c1nc(NS(=O)(=O)c2ccc(F)cc2)no1 | -56.23%
CCN(C(=O)CN1CCC(c2n[nH]c(C3CC3)n2)CC1)C1CC1 | 38.67%
COCCO[C@@H]1C[C@H]2CN(C(=O)c3cnccn3)CCN2C1 | -1.27%
Cc1nnc(CN2C[C@H](NC(=O)C3CCOCC3)[C@@H](C(C)C)C2)s1 | -29.43%
CN(C)Cc1ccc(C2CCCCN2C(=O)c2cccnn2)cc1 (stereo not given) | -9.15%
COc1ccccc1CCN1CCCC(CN(C)Cc2ccc(C)o2)C1 (stereo not given) | -4.64%
CN(Cc1cnc(N)nc1)C(=O)C1CC(=O)N(Cc2ccncc2)C1 (stereo not given) | 59.8%
CCCNC(=O)c1cn(C(C)(C)C)c2ncccc12 | 12.87%

SMILES | INHIBITION
COc1ccc(-c2cc3nn(CC(N)=O)c(=O)n3c(C)n2)cc1 | 52.74%
CC(OCC(F)(F)F)C(=O)NCCN(C)C (stereo not given) | -6.73%
CC(C)Oc1cccc(CNC(=O)N2CCC(N3CC=CC3)C2)c1 (stereo not given) | -21.25%
O=C1CCCN1Cc1ncn2c1CN(C(=O)c1cccc(F)c1)CCC2 | 21.33%
Cc1noc(CN(C)c2nc(-c3ccco3)nc3c2CCN(C)CC3)n1 | 18.14%
Cc1ccc(NC(=O)C2CSCN2C(=O)c2cccnc2)c(C)c1 (stereo not given) | -0.12%
Cc1nc(O)c2nnn(C[C@H]3CCCN3C(=O)C(C)(C)C)c2n1 | -47.12%
CCc1ncc(CN2C[C@@H]3CC[C@H]2CN(C(=O)C2CCC2)C3)cn1 | 12.3%
Cc1csc(N(C)C(=O)C2CC(=O)N(c3ccccc3Cl)C2)n1 (stereo not given) | -29.95%
Cc1cccc(NC(=O)N(CCC(F)(F)F)C[C@H](O)CO)c1 | -24.88%
Cc1noc(C)c1CN1CCn2c(COC(C)C)nnc2C1 | 40.71%
CC(C)c1n[nH]c(C2CN(CCCS(C)(=O)=O)CCO2)n1 (stereo not given) | 69.11%
CC(C)c1cncnc1N1CC[C@H](N2CCOCC2)[C@H](CCCO)C1 | 68.36%
Cn1cc(N2CCN(c3ccc(C#N)cc3F)CC2=O)cn1 | 53.98%
Cc1ccc(C(=O)N2C[C@@H]3CCCO[C@@H]3[C@H](N3CCOCC3)C2)cn1 | -35.23%
CN(Cc1cccc(OC(F)(F)F)c1)C(=O)c1cnsn1 | 10.1%
C[C@H](C(=O)N1Cc2ccccc2CC2(CCCN2C)C1)c1ccccc1 (stereo not given in full) | 29.56%
CCS(=O)(=O)CCN1CCCC1c1noc(C)n1 (stereo not given) | 49.02%
O=C(Nc1ccc(F)cc1F)N(CCC(F)(F)F)C[C@H](O)CO | 66.83%
CC(C)c1nnc2n1CCN(Cc1nc3c(F)cccc3[nH]1)C2 | 45.4%
Cc1nn(C)c(Cl)c1C(=O)NCC1(C(N)=O)CCOCC1 | 32.02%
CC(C)CN1CCN(C(=O)CCn2cccn2)CC1 | 0.74%
Fc1cnc(N2CCn3c(CN4CCCC4)nnc3C2)nc1 | -55.08%
c1coc(-c2nc3c(c(N4CCCN5CCC[C@H]5C4)n2)CCNCC3)c1 | -53.14%
